According to PubChem BioAssay (NCI):
About 79,000 compounds went through this panel and 15% of them were active in at least one assay; those are over-represented in the sample as a whole. Rule as the data show it: active = growth inhibition above about 70%; inactive = the rest. Where a SMILES comes first, the peptide text is derived from it. The star is where a group is joined. Cbz = O=C(OCc1ccccc1)*

What was measured:
[1] = NCI Yeast Anticancer Drug Screen. Data for the rad50 strain (AID 155);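 also: 0% = growth of vehicle-only cultures of the same strain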; details: S. cerevisiae rad50 strain growth inhibition; at 50.0 µM; hits give high values
How it was run: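 Yeast carrying a defined DNA repair defect were exposed to test compounds, and growth was compared with vehicle-treated controls to give percent inhibition.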

[2] = NCI Yeast Anticancer Drug Screen. Data for the mec2-1 strain (AID 157); details: S. cerevisiae mec2-1 strain, at 50.0 µM, hits give high values
How it was run: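 mec2-1 yeast strain, carrying an alteration in DNA damage repair or cell cycle control, was exposed to compounds; growth inhibition was measured relative to vehicle-treated controls.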

[3] = NCI Yeast Anticancer Drug Screen. Data for the sgs1 mgt1 strain (AID 161);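 also: 0% = growth of cultures given vehicle only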; details: S. cerevisiae sgs1 mgt1 strain, at 50.0 µM, hits give high values
How it was run: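 Percent growth inhibition was derived by comparing compound-exposed mutant yeast with vehicle-exposed cultures. The strain carries alterations in DNA damage repair.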

[4] = NCI Yeast Anticancer Drug Screen. Data for the cln2 rad14 strain (AID 165);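 also: 0% = growth equal to vehicle treated cultures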; details: S. cerevisiae cln2 rad14 strain, at 50.0 µM, hits give high values
How it was run: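 Yeast carrying cln2 and rad14 alterations (cell cycle control and DNA damage repair) were exposed to compounds. Growth inhibition was measured against vehicle-treated controls.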

[5] = NCI Yeast Anticancer Drug Screen. Data for the bub3 strain (AID 167); details: S. cerevisiae bub3 mutant strain, at 50.0 µM, hits give high values
How it was run: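 Compounds were applied to a genetically altered yeast strain carrying a cell-cycle control defect. Growth inhibition was scored against vehicle-treated controls.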

[6] = NCI Yeast Anticancer Drug Screen. Data for the mlh1 rad18 strain (AID 175); details: S. cerevisiae mlh1 rad18 strain growth inhibition; at 50.0 µM; hits give high values
How it was run: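 Growth inhibition of the yeast strain was measured after compound exposure and expressed relative to vehicle-treated controls. The strain carries defined defects in DNA damage repair.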

Measured: growth inhibition

CCOC(=O)CCC(NC(=O)C(CCC(=O)OCC)NC(=O)OCc1ccccc1)C(=O)O (stereo not given) (tested in a mixture with another compound) (Cbz-Glu(OEt)-Glu(OEt)-OH; configuration not given here)
inactive: [1] -43.5% | [2] 1.15% | [3] -11.2% | [4] -34.9% | [5] -52.9% | [6] 38.6%

NC(=O)OCC1CCCCC1OC(N)=O (stereo not given)
inactive: [1] 26.1% | [2] -17.4% | [3] -14.4% | [4] -92.7% | [5] -2.6% | [6] -10.4%

OC1COC(c2ccccc2)OC1C(O)C1OC(c2ccccc2)OCC1O (stereo not given)
inactive: [1] 5.3% | [2] -3.8% | [3] 12.2% | [4] -38.9% | [5] -8.2% | [6] 10.7%

N#CNc1ccccc1
inactive: [1] 0.05% | [2] 6.15% | [3] -12.2% | [4] -8.8% | [5] 5.15% | [6] 3.45%

CC(C)(C)c1ccc(-c2cc3nc(-c4ccccc4)cc(=O)n3[nH]2)cc1
inactive: [1] -8.05% | [2] -30.3% | [3] 10.5% | [4] 5.9% | [5] 10.8% | [6] -0.55%

O=C(O)COc1c(Cl)cc(Cl)c2cccnc12
inactive: [1] 28.9% | [2] -3.85% | [3] -15.7% | [4] -16.9% | [5] -63.2% | [6] -4.45%

O=C(CSc1nnc(-c2ccc(N=Cc3ccc(Cl)cc3)cc2)o1)Nc1ccc([N+](=O)[O-])cc1
inactive: [1] 14.7% | [2] -7.65% | [3] 14.7% | [4] -53.8% | [5] -11.3% | [6] 14.9%

COc1ccc(C2(C)c3ccccc3C(=O)C(C)(C)C2(C)CC(=O)O)cc1 (stereo not given)
inactive: [1] -0.65% | [2] 6.45% | [3] -1.8% | [4] -9.7% | [5] 5.05% | [6] 5.2%

Nc1ccc(C2NC(=O)Cc3c2ccc2ccccc32)cc1 (stereo not given)
inactive: [1] 9.8% | [2] 9.7% | [3] 7.45% | [4] -43.4% | [5] 10.3% | [6] 13.6%

O=C(O)CC(/C=C\C(=O)C(=O)O)=C\O
inactive: [1] -6.6% | [2] -6.4% | [3] -11.6% | [4] 3.6% | [5] 4.15% | [6] -10.2%

CCSc1nnc(-c2ccccc2)nc1Cc1ccc(OC)cc1
inactive: [1] -38.2% | [2] -13.2% | [3] -62.7% | [4] -12.8% | [5] -30.5% | [6] -39.5%

CC(C)=C1C(=O)N(C)C(=O)C1C(N)=O (stereo not given)
inactive: [1] 0.1% | [2] 1.85% | [3] -15.9% | [4] -6.05% | [5] 2.85% | [6] 11.4%

O=c1oc2ccccc2c(O)c1C=NC(=S)c1ccncc1
inactive: [1] -30.6% | [2] -38.4% | [3] -27.9% | [4] 24.9% | [5] -11.3% | [6] -25.5%

O=C1COCC(=O)N1
inactive: [1] 7.35% | [2] -22% | [3] 8.85% | [4] -1.95% | [5] 0.05% | [6] -0.2%

CCCCCCc1cc(-c2cc(CCCCCC)nc(N)n2)nc(N)n1
inactive: [1] -4.25% | [2] 7.05% | [3] 0% | [4] 4.55% | [5] -9.1% | [6] 16.4%

O=C1CCC(=O)c2cc(Br)ccc2N1
inactive: [1] 25.8% | [2] 11.8% | [3] 2.85% | [4] 13% | [5] 46.2% | [6] 23.1%

O=C1CN(c2cccc(Cl)c2)C(=O)CN1CCN1CC(=O)N(c2cccc(Cl)c2)CC1=O
inactive: [1] -35.2% | [2] -11.7% | [3] -19.6% | [4] -7.8% | [5] -37.5% | [6] -32.2%

COC(=O)c1[nH]c(C)c(C(=O)OC)c1C
inactive: [1] -8.5% | [2] -27.7% | [3] -3.1% | [4] -5% | [5] -13.2% | [6] -12.8%

CS/C(c1ccccc1)=[N+](/C)[O-]
inactive: [1] 42.6% | [2] 16.5% | [3] 17.3% | [4] -1% | [5] 24.6% | [6] 25.6%

N#CCc1ccc(-c2ccccc2)cc1
inactive: [1] -2.75% | [2] 20.9% | [3] 3.3% | [4] -31.9% | [5] -19.6% | [6] 6.25%
